High-throughput results as filed in PubChem.
Only some compounds are listed: those with a hit (about 9.6% of all), similar ones and a draw of the others.
USP17 inh = inhibitors of human USP17 deubiquitinase; A8MUK1; purified USP17, Ub-rhodamine cleavage fluorescence, 3 h; inhibition, % at 50 µM; 47,000 tested, 6.5% active
Target sequence (A8MUK1 whole entry, looked up): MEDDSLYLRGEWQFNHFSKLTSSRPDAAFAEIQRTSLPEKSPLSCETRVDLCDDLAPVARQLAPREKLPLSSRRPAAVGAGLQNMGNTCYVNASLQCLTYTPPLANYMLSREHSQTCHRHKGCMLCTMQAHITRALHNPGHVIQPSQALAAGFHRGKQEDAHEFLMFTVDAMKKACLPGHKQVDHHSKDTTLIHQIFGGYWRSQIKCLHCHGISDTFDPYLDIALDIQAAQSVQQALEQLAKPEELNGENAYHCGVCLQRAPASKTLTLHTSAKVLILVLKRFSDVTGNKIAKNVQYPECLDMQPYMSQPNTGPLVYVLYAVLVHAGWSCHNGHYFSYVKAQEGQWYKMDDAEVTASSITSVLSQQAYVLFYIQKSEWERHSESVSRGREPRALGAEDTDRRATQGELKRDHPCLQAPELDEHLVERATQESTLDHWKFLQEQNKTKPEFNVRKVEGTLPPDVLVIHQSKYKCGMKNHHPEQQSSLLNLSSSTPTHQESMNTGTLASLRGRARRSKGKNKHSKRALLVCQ
USP30 block = human USP30 deubiquitinase inhibition; 47,000 tested, 5.3% active; purified USP30, Ub-rhodamine cleavage fluorescence; Q70CQ3; inhibition, % at 25 µM
Numbers stand for hits; - = inactive; . = not tested or not shown. Cut-off read from the data, not from the text of the source: active = inhibition above about 30%; inactive = the rest.

SMILES | USP17 inh | USP30 block
Cc1noc(C)c1CC(=O)N1CCN(C(C)C)C(C(N)=O)C1 (stereo not given) | - | -
CN1[C@@H]2Cc3ccccc3[C@H]1C[C@@H](NC(=O)Nc1ccccc1F)C2 | - | -
Cc1ccccc1COc1ccc(C2SCC(=O)Nc3n[nH]c(C)c32)cc1 (stereo not given) | 36.2 | 41.2
COc1ccccc1C1SCC(=O)Nc2c1c(C)nn2-c1nc(C)cc(C)n1 (stereo not given) | - | -
COc1ccc(C2C3=C(COC3=O)Nc3cc4c(cc32)OCO4)c(OC)c1OC (stereo not given) | - | -
CCC(=O)CCCCC[C@@H]1NC(=O)[C@H]2CCCCN2C(=O)[C@H]([C@@H](C)CC)NC(=O)[C@H](Cc2cn(OC)c3ccccc23)NC1=O | 35.9 | -
COc1cccc2c1NC(=O)C21CCN(C(=O)Nc2ccc(F)cc2)CC1 | - | -
Cc1cc(C)c2c(=O)[nH]c(C3CCCNC3)cc2c1 (stereo not given) | - | -
O=C(c1cn2ccnc(-c3ccccc3)c2n1)N1CCC2(CC1)OCCO2 | - | -
Clc1ccc(-c2cc(N3CCOCC3)n[nH]2)cc1 | - | -
C[C@@H]1CC[C@@]2(OC1)O[C@H]1C[C@H]3[C@@H]4CC=C5C[C@@H](O[C@@H]6O[C@@H](CO)[C@@H](O[C@@H]7O[C@@H](C)[C@H](O[C@@H]8O[C@@H](C)[C@H](O)[C@H](O)[C@H]8O)[C@H](O)[C@H]7O)[C@H](O)[C@@H]6O[C@@H]6O[C@@H](C)[C@H](O)[C@H](O)[C@H]6O)CC[C@]5(C)[C@H]4CC[C@]3(C)[C@H]1[C@@H]2C | 54.8 | 96.0
O=C1CSC(c2ccc3c(c2)OCO3)c2c(n(C3CCCC3)[nH]c2=O)N1 (stereo not given) | - | -
CCOC(=O)[C@@H]1[C@@H](c2ccccc2)CN2CCN(C(=O)c3cc(C)on3)C[C@H]12 | - | -
CC[C@@]1([C@@H]2O[C@@H]([C@H]3O[C@@](O)(CO)[C@H](C)C[C@@H]3C)C[C@@H]2C)CC[C@H]([C@]2(C)CC[C@]3(C[C@H](O)[C@@H](C)[C@@H]([C@@H](C)[C@@H](O)[C@H](C)C(=O)O)O3)O2)O1 | - | -
Cc1ccc2c(c1)-c1onc(C(=O)N3CCC4(CC3)OCCO4)c1CO2 | - | -
CCCn1c(C)cc(C(=O)COC(=O)C(O)(c2ccccc2)c2ccccc2)c1C | - | -
O=C(NCc1cccnc1)[C@H]1CO[C@H]2CCN(C3CCC3)C[C@H]2C1 | - | -
CN1C(=O)[C@@]23CC4=CC=C[C@H](O)C4N2C(=O)[C@]1(CO)SS3 (stereo not given in full) | - | 34.8
NC1(c2nnnn2-c2ccccc2)CCCCC1 | - | .
COc1ccc(C2SCC(=O)Nc3c2c(C)nn3C2CCCCC2)cc1 (stereo not given) | - | -
COc1cc(=O)oc(/C=C/C=C/C=C/C(C)=C/[C@@]2(C)O[C@@H](C)[C@@](C)(O)[C@@H]2O)c1C | - | -
CC(C)C12CN3CC(C(C)C)(CN(C1)C3c1ccccn1)C2O (stereo not given) | 39.2 | -
O=C(NCc1cccnc1)c1cccn(Cc2ccc(Cl)cc2)c1=O | - | 31.6
O=C1c2c(O)c(Cl)cc3c2[C@@]2(Oc4cc(Cl)c(O)c5c4[C@]3(O2)[C@@H]2O[C@@H]2C5=O)[C@@H]2O[C@H]12 | 75.9 | -
CC(=O)O[C@H]1[C@]2(O)C[C@]34SS[C@](CO)(C(=O)N3[C@@H]2C[C@@]12O[C@@H](C)C(C)(C)C2=O)N(C)C4=O | - | 62.9
SMILES | USP17 inh | USP30 block
CC1=C(O)C(=O)C=C2C1=CC=C1[C@@]2(C)CC[C@@]2(C)[C@@H]3C[C@](C)(C(=O)O)CC[C@]3(C)CC[C@]12C | 54.1 | -
O=C(Nc1nc2ccccc2s1)c1cccn(Cc2ccc(Cl)cc2)c1=O | - | -
CN1C(=O)C23SSC1(CO)C(=O)N2C1Nc2ccccc2C1(C12c4ccccc4NC1N1C(=O)C4(CO)SSC1(C(=O)N4C)C2O)C3O (stereo not given) | - | -
C=C1[C@H]2C[C@]3(C4CC5[C@@]6(C)CC[C@H](O)[C@]5(C3CC2=O)C4[N+]([O-])(CC)C6)[C@@H]1O (stereo not given in full) | - | -
CCN1CCN(c2nc3ccccc3c(=O)n2-c2ccc(Cl)cc2)CC1 | - | -
Cc1nn(Cc2ccccc2)c(C)c1C(=O)NCc1ccccc1 | - | -
Cc1cccc(C)c1-n1nnnc1C1(N)CCC(C)CC1 (stereo not given) | - | 32.7
Cc1nn(C2CCCC2)c2c1C(c1ccc3c(c1)OCO3)SCC(=O)N2 (stereo not given) | - | 30.3
Cc1cccc(OCC(=O)N2CCN(Cc3ccncc3)CC2)c1C | - | -
COc1cccc2c1NC(=O)C21CCN(C(=O)Nc2cccc(C)c2)CC1 | 53.6 | -
CC[C@@]1(O)C[C@H](OC2CC(N(C)C)C(OC3CC(O)C(OC4CCC(=O)C(C)O4)C(C)O3)C(C)O2)c2c(cc3c(c2O)C(=O)c2c(O)ccc(O)c2C3=O)[C@H]1C(=O)OC (stereo not given in full) | 70.9 | -
Cc1cc(C)nc(-n2nc(C)c3c2NC(=O)CSC3c2ccccc2F)n1 (stereo not given) | 36.5 | 87.4
COc1ccc(C(C)NC(=O)c2cn(C)c3ncccc23)cc1OC (stereo not given) | - | -
Cc1nn(Cc2ccccc2)c(C)c1C(=O)NC1CCCc2ccccc21 (stereo not given) | - | 54.0
Cc1ccc(C2SCC(=O)Nc3c2c(=O)[nH]n3C2CCCCCC2)cc1 (stereo not given) | - | -
C[C@@H]1O[C@@H](O[C@H]2CC[C@]3(C=O)[C@H]4CC[C@]5(C)[C@@H](c6ccc(=O)oc6)CC[C@]5(O)[C@@H]4CC[C@]3(O)C2)[C@H](O)[C@H](O)[C@H]1O[C@@H]1O[C@H](CO)[C@@H](O)[C@H](O)[C@H]1O | - | -
CC(C)=CCCC1(C)C=Cc2c(O)c3c(c(CC=C(C)C)c2O1)OC12C(=CC4CC1C(C)(C)OC2(C/C=C(/C)C(=O)O)C4=O)C3=O (stereo not given) | 89.3 | 70.6
CC/C=C\C=C/C(=O)N/C=C/C[C@H]1C[C@H]2C[C@H](O)C[C@H](Cc3cccc(O)c3C(=O)O1)O2 | - | -
CC(=O)NCCNC(=O)N[C@H]1C[C@H]2Cc3ccccc3[C@@H](C1)N2C | - | -
CO[C@@H]1C[C@@H](C[C@H]2CC[C@H](C)[C@H]([C@@H](C)C(=O)O)O2)O[C@]2(O[C@](C)([C@H]3CC[C@@](C)([C@@H]4O[C@@H]([C@H]5O[C@@](O)(CO)[C@H](C)C[C@@H]5C)C[C@@H]4C)O3)C[C@H]2C)[C@@H]1C | - | 33.8
CCC1CC2CC3c4[nH]c5cc(OC)ccc5c4CCN(C2)C13 (stereo not given) | - | -
C=C1[C@@H](C)[C@H]2[C@H](Cc3ccccc3)NC(=O)[C@]23[C@H](OC(C)=O)[C@@H]2O[C@H]2[C@@](C)(O)C(=O)[C@@H](C)C/C=C/[C@H]3[C@@H]1O | - | -
CN1C(=O)CCCC[C@@H]2[C@@H]1CCN2Cc1cccc2cccnc12 | - | .
Cc1[nH]nc2c1C(c1ccc(OCc3cccc(F)c3)cc1)SCC(=O)N2 (stereo not given) | . | -
CC12CN3CC(C)(CN(C1)C3c1ccccn1)C2 (stereo not given) | - | -
